Source: ChEMBL document CHEMBL4888484, “Replenishing the malaria drug discovery pipeline: Screening and hit evaluation of the MMV Hit Generation Library 1 (HGL1) against asexual blood stage Plasmodium falciparum ,using a nano luciferase reporter read-out” (2022)
Out of some 4,800 compounds screened, about 410 (8.5%) showed an effect of 50% or more. The full list was thinned out, with strong results kept by preference.

tested on: Plasmodium falciparum; test: Confirmatory screen in NF54 pLDH assay, in single point, at 2uM, 72h; type: functional, Erythrocyte; details: timepoint 72 hour

Row | SMILES | % Inhibition
1 | CCc1cc(C(=O)N2CCCCC2)c2c(C)nn(-c3ccc(OC)cc3)c2n1 | 10%
2 | Cc1ccc(-c2c[n+](-c3ccc(OC(F)F)cc3)c3n2CCCCC3)cc1 | 60%
3 | COc1ccc(S(=O)(=O)N2CCN(S(=O)(=O)c3ccc(OC)cc3)C2)cc1 | -2%
4 | COc1ccc([C@@H]2C=C(c3ccc(Cl)cc3)N=C3NC(NC(=O)c4ccccc4OC)=NN32)cc1 | 89%
5 | O=S(=O)(c1ccc2nncn2c1)N(Cc1cccc(Cl)c1)c1ccccc1 | 9%
6 | NC(=NCCOc1ccc(Br)cc1)N1CCOCC1 | 8%
7 | O=C(NCC1CCCCC1)c1cn[nH]c1-c1ccccc1 | 6%
8 | COc1nc(N2[C@@H]3CC[C@H]2C[C@@H](OC)C3)ncc1F | 52%
9 | CCC(=O)N1CCc2sc(S(=O)(=O)N3CCN(c4cc(C)ccc4C)CC3)cc2C1 | 38%
10 | O=S(=O)(C1CC1)N1CC[C@H](CO)C1 | 0%
11 | O=C1C[C@H](c2nc3cc(Cl)ccc3o2)CN1c1ccc(F)cc1 | -13%
12 | Nc1ncc(C(=O)N2CCC3(CCCCCC3)C2)s1 | 98%
13 | CCOC(=O)C(C)NC(=O)C(C)NC(=O)c1ccc(F)c(C#N)c1 (stereo unspecified) | 7%
14 | CCc1ccc(CN2CCN(Cc3cccc(Oc4ccccc4)c3)CC2)cc1 | 8%
15 | Cn1nc(C2CC2)c2c(C(F)F)cc(-c3ccc4c(c3)OCO4)nc21 | 2%
16 | CCCN1C(=O)c2ccccc2N2C(=O)CC[C@@]12C(=O)Nc1ccc(OC)cc1 | 92%
17 | COc1ccc(-c2cc3n(n2)C[C@@](C)(C(=O)NCc2ccccc2)N(Cc2ccc4c(c2)OCO4)C3=O)cc1 | 39%
18 | CC(C)c1nc(C(=O)Nc2[nH]c(=O)ncc2F)cs1 | 83%
19 | Cc1ccc(C(=O)N(Cc2cccc(F)c2)c2ccc(CC(=O)N[C@@H](C)c3ccccc3)cc2)cc1 | 89%
20 | O=C1NCCC[C@@H]1Nc1ccc(C(F)(F)F)nn1 | 2%
21 | COc1ccc(CCc2nnc3n2CCOC3)cc1 | -1%
22 | CN(Cc1nccn1C)C(=O)c1cc2ccccc2[nH]1 | 15%

Row | SMILES | % Inhibition
23 | O=S(=O)(Cc1cc(Cl)cc(Cl)c1)NCCCCn1ccnc1 | -11%
24 | CN(c1nc2c(cnn2C)c(=O)[nH]1)C1CCCC1c1ccc(C(F)(F)F)cc1 (stereo unspecified) | 10%
25 | Cc1ccc([C@@H]2C=C(C(=O)O)Nc3c(C(N)=O)nnn32)cc1 | -12%
26 | OCCNCc1c(Cl)cccc1Cl | 4%
27 | Cc1ccc(CCC(=O)N2CC[C@H](C)S(=O)(=O)CC2)s1 | 9%
28 | CN(C)CCN(C)c1ccc(Br)cc1NCc1cncn1C | 39%
29 | Cc1ccc2nc(C3CC3)cc(C(=O)N3C[C@@H](O)C[C@H]3CO)c2c1 | -1%
30 | C[C@](O)(CCc1ccccc1)C(=O)NCCc1ncc[nH]1 | 6%
31 | C(=C\c1cc(/C=C/c2ccccc2)n2nnnc2n1)/c1ccccc1 | 5%
32 | CCc1cccc(NC(=O)N2CCC3(CC2)C(=O)N(CC(=O)Nc2ccc(F)cc2)CN3c2ccccc2)c1 | 30%
33 | Cc1ccc(-c2noc(CCC(=O)NC[C@H]3CCCO3)n2)c(=O)n1C(C)C | 0%
34 | C[C@@H]1C[C@@H](Nc2ccccc2)c2ccccc2N1C(=O)COc1ccc(Br)cc1 | 10%
35 | CC(C)(C)CC(C)(C)NC(=O)c1ccc2nc(N3C(=O)CCC3=O)sc2c1 | 9%
36 | CC(C)c1ccc(S(=O)(=O)Nc2ccc3nc(NC(=O)c4ccccc4)sc3c2)cc1 | 6%
37 | O=C(NC1CCCC1)c1n[nH]c(=O)c2ccccc12 | 7%
38 | COc1ccc2[nH]c3c(c2c1)CC(C(=O)O)NC3c1ccc(OC)c(CN2CCN(c3ccccc3F)CC2)c1 (stereo unspecified) | 72%
39 | CC(C)(C)C1CC(NC(=O)C2CC=CC2)CCO1 (stereo unspecified) | -1%
40 | Cc1nc(Cn2nnc(NC(=O)c3cccc(F)c3)c2C)no1 | 8%
41 | Cc1cc(C)cc(-n2c(=O)c3sccc3n(CC(=O)NCc3ccccc3Cl)c2=O)c1 | -17%
42 | COc1ccc(Nc2nnc(-c3ccc(NC(=O)C(=O)NCCCn4ccnc4)cc3)s2)cc1 | 76%
43 | O=C(Nc1nccnc1C(=O)O)c1ccc(Cl)cc1 | 14%
44 | Cc1ncsc1[C@@H]1CC(=O)Nc2nc(N3CCC(C)CC3)nc(O)c21 | -19%

Row | SMILES | % Inhibition
45 | CN1CCC(N2CCC(CN(Cc3ccncc3)Cc3c(F)cccc3Cl)CC2)CC1 | 99%
46 | Cc1cc(N2CCN(c3ccccn3)CC2)n2cc(-c3ccccc3)nc2n1 | 14%
47 | C[C@@H](C(=O)N1CCN(C/C=C/c2ccccc2)CC1)N1Cc2ccccc2C1=O | 0%
48 | Cc1ccc(C)c(NC(=O)N2CC(n3cnnc3-c3ccccc3)C2)c1 | 0%
49 | O=C(NC1CCCC1)N1CCN(c2nc3cccnc3n(Cc3ccccc3)c2=O)CC1 | 8%
50 | CCc1cc(C(=O)N2CCCCCC2)c2c(C3CC3)nn(-c3ccc(F)cc3)c2n1 | 5%
51 | Cc1ncccc1C(=O)NCCc1csc(-c2ccccc2)n1 | -19%
52 | CC(C)CCO[C@@H](C)C(=O)NC1CCN(CC(=O)NC(C)C)CC1 | 5%
53 | Cc1cc(N2C[C@H]3CC[C@@H](C2)[C@H]3N(C)C)nc(Nc2cccc(O)c2)n1 | 86%
54 | Nc1ncncc1C(=O)NCCc1c[nH]c2ccc(F)cc12 | 6%
55 | Cc1cc(C(=O)N2CCC3(CCNCC3)CC2)ccc1F | 7%
56 | CC[C@H](C)NC(=O)c1cn(-c2cccc(C)n2)cn1 | 13%
57 | CCN(CC)C(=O)c1cc(C)n(-c2ccc3c(c2)OCCO3)c1C | -3%
58 | Cc1cccc(C)c1OCC(=O)Nc1ccc(-c2nc3cc4ccccc4cc3[nH]2)cc1 | 18%
59 | COCCNc1nc(-c2ccccc2OC)c2c(N)n(-c3ccc(F)cc3)nc2n1 | -5%
60 | CCCNC(=O)C[C@H](C)CC(=O)NCCc1ccc(OC)c(OC)c1 | 14%
61 | COC[C@H]1[C@H](NC(=O)c2ncc(F)cc2F)[C@H]2CCO[C@H]21 | -17%
62 | CCCC1(CNC(=O)Nc2nc(CS(C)(=O)=O)no2)CC1 | 6%
63 | COc1ccc(-c2noc(CCn3c(=O)[nH]c4cc5c(cc4c3=O)OCO5)n2)c(OC)c1 | 6%
64 | CCN(C(C)=O)c1nc(CN2C(=O)N[C@](C)(c3ccc(F)cc3Br)C2=O)cs1 | 9%
65 | COCCN(CC1CN(Cc2ccccc2OC)CC1c1ccccc1OC)C(=O)COC (stereo unspecified) | 0%
66 | c1ccc2c[n+](Cc3ccc4ccccc4n3)ccc2c1 | 47%
